JMJD2A Tudor – blocks the human JMJD2A Tudor domain | O75164 | AlphaScreen JMJD2A-Tudor / H3K4me3 peptide binding | Potency, µM (highest dose often 114 µM), inactives show at the highest dose activity change, negative = inhibition, most hits filed as inhibitors | hit rate 4.4% among 390,000; further: potency means the concentration at half of the fitted maximal effect; on the % scale 0 is the no-effect control and ±100 the full control effect; nearly all actives have a fitted effect of over 50% in size
PI5P4Ka inh – PI5P4K alpha (human) kinase inhibition. PI5P4Kalpha enzyme, ADP-Glo luminescence, 60 min; stronger effect = lower value. max response, %. hit rate 1.2% among 330,000; active means max response of -50% or lower; inconclusive means between -30% and -50%; inactive means -30% or higher; further: value at the top dose of about 77 µM; on the % scale 0 is the no-effect control and ±100 the full control effect
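Single end-point luminescence (ADP-Glo) quantified ADP from PI5P4Kalpha turnover; ATP 5 microM final, 1 h at RT, 0.1% CHAPS and 0.28 mM EGTA in HEPES pH 7.4.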
HP1b chromo inh – HP1-beta chromodomain-methylated histone interaction inhibition; P83916; AlphaScreen HP1-beta / biotin-H3K9me3 peptide binding; Potency, µM (titrated, usually from 114 µM), for inactives: at the top dose activity change, negative = inhibition, hits mostly inhibitors; hit rate 0.56% among 390,000; AID 540317; further: potency means the concentration at half of the fitted maximal effect; nearly all actives have a fitted effect of over 70% in size
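HP1-beta protein (50 nM final) preincubated 30 min at room temperature with biotinylated H3(1-18)K9me3 peptide (50 nM) in PBS pH 7.4, 0.01% Tween-20, then compound added for 30 min. AlphaScreen streptavidin donor/nickel chelate acceptor beads (10 ug/mL final), 30 min dark, luminescence read.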
G9a block – G9a (human) methyltransferase inhibition; Potency, µM (highest dose often 102 µM), inactives show at the top dose activity, negative = inhibition, usual class: inhibitors; hit rate 8.8% among 350,000; G9a H3K9 monomethylation, AlphaScreen, 2 h; AID 504332; further: potency means the concentration at half of the fitted maximal effect; on the % scale 0 is the no-effect control and ±100 the full control effect; nearly all actives have a fitted effect of over 75% in size
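G9a (20 nM) preincubated 15 min RT with compounds, then 500 nM biotinylated H3K9 peptide and 20 uM SAM added; 2 h RT reaction. Monomethyl-H3K9 product detected by AlphaScreen with anti-H3K9me1 antibody, streptavidin donor and anti-rabbit IgG acceptor beads.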
PLK1 PBD inh – inhibitors of human PLK1 polo-box domain binding. P53350. Potency, µM, inactives show max response, negative = inhibition, hits mostly inhibitors. Plk1 PBD binding of FITC phosphopeptide, fluorescence polarization. hit rate 2.8% among 360,000; further: potency means the concentration at half of the fitted maximal effect; series mostly up to about 57 µM; on the % scale 0 is the no-effect control and ±100 the full control effect; nearly all actives have a fitted effect of over 65% in size
BAZ2B inh – inhibitors of human BAZ2B bromodomain; Potency, µM (series often up to 114 µM), without a hit: at the highest dose activity change, negative = inhibition, hits mostly inhibitors; Q9UIF8; hit rate 4.4% among 360,000; AID 504333; AlphaScreen BAZ2B-H3K14Ac peptide displacement; further: potency means the concentration at half of the fitted maximal effect; on the % scale 0 is the no-effect control and ±100 the full control effect; nearly all actives have a fitted effect of over 60% in size
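Complex of BAZ2B and biotin-H3K14Ac (50 nM apiece) forms over 30 min at RT, then faces library compounds up to 110 uM for another 30 min; AlphaScreen beads added, 20 min dark incubation, luminescence read.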
* = called active by the depositor; u = inconclusive; x = no result shown; ! = repeats disagree; [ ] = remark or other dose. Compounds with a hit are over-represented: about 12% of the library has one in this group of screens. Unless noted, the call rests on the fitted dose curve; in most records, active means well fitted curve in the direction sought with a large enough effect; inconclusive means small, poorly fitted or top-dose-only effect, or another doubt; inactive means no such curve, though single readings can be large; an effect the other way counts as inactive or inconclusive.

SMILES	JMJD2A Tudor	PI5P4Ka inh	HP1b chromo inh	G9a block	PLK1 PBD inh	BAZ2B inh
COc1ccc(N2C(=O)NC(=O)/C(=C/c3ccc(N4CCOCC4)cc3)C2=O)cc1	x	x	x	50µM*	x	-6%
O=C(Nc1ccccc1)N1CC2(CCN(C(=O)Oc3ccccc3)CC2)C1	x	x	x	-4%[12.7 µM]	x	x
Clc1cccc(Cl)c1CN1CCN(c2ccccc2)CC1	3.2µM*	x	u	25µM*	-6%	35µM*
CCCCC12CN3CC(C)(CN(C1)C3c1ccccn1)C2=O (centres undefined)	25µM*	x	11%	0.63µM*	x	8.9µM*
Cc1cccc(OCC(=O)N2CCN(Cc3ccc([N+](=O)[O-])cc3)CC2)c1	10µM*	-1	u	0%	-15%	-1%
CCn1c(P(C)(=O)O)nc2ccccc21	u	-2	4%	4%[59 µM]	-13%	-9%
c1ccc2c(c1)CSc1ccccc1C2C1=NCCN1 (centres undefined)	-5%	0	37%	1%[59 µM]	3%	-6%
c1cc2c(cc1[C@H]1OC[C@H]3[C@@H]1CO[C@H]3c1ccc3c(c1)OCO3)OCO2	13%	2	66%	x	-1%	x
CCC(=O)Nc1ccc(C(=O)OCc2ccccc2Cl)cc1	7%	22	61%	24%[59 µM]	0%	3%
CCOc1cccc(N2C(=O)/C(=C/c3ccco3)C(=O)NC2=S)c1	22µM*	-93*	20µM*	14µM*	12µM*	32µM*
Cc1ccnc(-n2c(C)cc(C=C3C(=O)N(C)C(=S)N(C)C3=O)c2C)c1	u	u	u	32µM*	1.2µM*	u
O=[N+]([O-])c1cccc(O)c1	-10%	2	9%	-19%[0.501 µM]	-8%	-2%
CC1N(C)c2cc(NC(=O)c3ccco3)c(P(=O)(Nc3ccc([N+](=O)[O-])cc3)N3CCOCC3)cc2C1(C)C (centres undefined)	u	-6	u	50µM*	0%	u
COc1cc(OC)c(OC)cc1/C=C1\C(=O)NC(=O)N(Cc2ccccc2)C1=O	-7%	-25	17%	u	2.7µM*	-28%
CCCCc1ccc(NC(=O)c2cccn(Cc3ccc(Cl)cc3)c2=O)cc1	-12%	x	21%[57 µM]	58%[59 µM]	x	13%
CCC(CC)NCc1c[nH]c2ccccc12	22µM*	-9	-30%	14µM*	u	79µM*
CCOC(=O)c1cccc([P+](=O)O)c1	28µM*	6	18%	-26%[59 µM]	0%	0%
CN1C(=O)C[N+]([O-])=C(c2ccccc2)c2cc(Cl)ccc21	-9%	6	3%	x	-19%	x
O=C(NC1C(=O)NNC1c1ccc(Cl)cc1)c1ccc(F)cc1 (centres undefined)	-26%	0	8%	u	-26%	-14%
COCCNC(=O)Cn1cc(/C=C2\C(=O)NC(=O)N(c3ccccc3F)C2=O)c2ccccc21	-6%	2	49%	6%	3µM*	2%
COc1ccc(NC(=O)CSc2nc(-c3ccco3)cc(C(F)(F)F)n2)cc1OC	-3%	x	47%	-4%[59 µM]	x	-2%
O=C1NC(=O)C(=Cc2ccc(Oc3ccc([N+](=O)[O-])cc3)cc2)C(=O)N1	56µM*	-58*	-6%	35µM*	3µM*	-35%
c1ccc2sc(C3(N4CCCC4)CCCCC3)cc2c1	x	x	x	-4%[59 µM]	x	x
CCn1c(O)c(C=NCCN2CCOCC2)c(=O)n(CC)c1=S	-12%	2	32%	x	-13%	-15%
COc1ccc(OC)c(-n2c(O)c(/C=C3\C(C)=Nc4ccccc43)c(=O)[nH]c2=O)c1	-20%	-15	6%	50µM*	u	-37%
SMILES	JMJD2A Tudor	PI5P4Ka inh	HP1b chromo inh	G9a block	PLK1 PBD inh	BAZ2B inh
Cc1cccc(CN2CCCC(C(=O)c3ccc4c(c3)OCO4)C2)n1 (centres undefined)	-14%	4	34%	x	-7%	21%
Cc1o[nH]c(=O)c1CC(N)C(=O)O (centres undefined)	x	x	x	21µM*!	x	x
Nc1ccc(Br)cc1	-9%	3	4%	x	-11%	x
Cc1c(C=C2C(=O)N(C)C(=O)N(C)C2=O)c(=O)n(-c2ccccc2)n1C	-2%	7	39%	-5%[59 µM]	u	5%
COc1ccc(Cn2c(O)c(C=NCCN3CCOCC3)c(=O)[nH]c2=O)cc1	-5%	-14	41%	40µM*	-10%	-4%
Cc1ccc2nsnc2c1NS(=O)(=O)c1c(C)ccc2nsnc12	-27%	x	20%	50µM*	-8%	u
Cc1ccc(-c2nnc(Nc3ccc(OC(F)(F)Cl)cc3)c3ccccc23)cc1S(=O)(=O)NC(C)(C)CO	-12%	x	27%	u	x	-21%
Cc1ccc(Cn2cccc(C(=O)Nc3nnc(C)s3)c2=O)cc1	-13%	x	0%	u	x	1%
N#Cc1ccc(CN2CCCC3(CCN(C(=O)Oc4ccccc4)CC3)C2)cc1	x	x	x	-17%[12.7 µM]	x	x
c1cnc(N2CCC3(CCNCC3)CC2)nc1	x	x	x	-4%[12.7 µM]	x	x
COC(=O)Cn1cc(C=C2C(=O)NC(=O)NC2=O)c2ccccc21	-13%	-22	23%	u	u	-9%
COc1ccccc1N1C(=O)NC(=O)/C(=C/c2ccc3c4c(cccc24)CC3)C1=O	u	-58*	11%	8.9µM*	7.5µM*	u
COC1=CC(=O)OC(CCc2ccc3c(c2)OCO3)C1 (centres undefined)	-18%	-12	7%	x	-8%	x
COc1cccc(CCNCc2c(F)cccc2F)c1	u	-5	u	7.9µM*	u	40µM*
Cc1ccc(CNCc2c(C(=O)O)n(Cc3ccccc3C)c3cc(C)ccc23)cc1	-1%	x	40%	-1%[59 µM]	x	-1%
Clc1ccc(CC[C@H](Cn2ccnc2)Sc2c(Cl)cccc2Cl)cc1	x	x	x	-6%[21.5 µM]	x	x
N#Cc1cc2c(nc1SCC(=O)Nc1ccc(C(F)(F)F)cc1)C1CCN2CC1	-4%	x	36%	5%[59 µM]	x	0%
CC[C@@H]1/C=C/C=C/C[C@H](C)[C@@H](O)[C@](C)(O)C(=O)[C@H](C)[C@@H](O)[C@H](C)C(=O)[C@H](C)[C@@H](O)[C@H](C)/C=C/C(=O)O[C@H]2[C@@H](C)[C@@H](CC1)O[C@@]1(CC[C@@H](C)[C@@H](C[C@H](C)O)O1)[C@@H]2C	x	x	x	7%[59 µM]	x	x
CN1CCN(c2ccc([N+](=O)[O-])cc2Cl)CC1	-14%	-1	31%	x	-19%	-9%
O=C(N/N=C/c1c(O)n(Cc2ccco2)c(=O)[nH]c1=O)c1ccccc1	79µM*	-67*	27%	x	-18%	79µM*
O=C1CC(=O)N(c2cccc(Br)c2)C(=O)N1	u	-12	5%	56µM*	-25%	-23%
COc1ccccc1OC(C)C(=O)N1CCC(Cc2ccccc2)CC1 (centres undefined)	-16%	0	-18%	50µM*	-18%	-26%
CCn1c(NN=O)nc2ccccc21	89µM*	-4	-21%	u	-3%	56µM*

Source: PubChem BioAssay
